# Data: the supplement of paper PMC3334620
# Whole data set: some 33,000 sequences, median “E-score (-0.5 to 0.5)” near -0.053, cut for the highest 2% near 0.37. This excerpt belongs to a sample that is enriched for the highest values.
# Target: Hap1 (UniProt P0CE41)
# Experiment: PBM E-score (8-mer binding enrichment) (E-score (-0.5 to 0.5)); higher = stronger / more preferred TF binding
# Conditions: protein concentration: 200 nM; construct: GST-DNA-binding domain
# Procedure: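 Universal 'all 10-mer' protein binding microarrays (Agilent AMADID 015681) probed with GST-tagged S. cerevisiae TFs (full-length or DBD) made by in vitro transcription/translation (PURExpress), about 100-200 nM. Bound TF was detected with fluorescent anti-GST. Each ungapped 8-mer (which stands for itself and its reverse complement) is scored by the PBM enrichment score (E-score), a modified Wilcoxon-Mann-Whitney statistic from -0.5 to +0.5, computed with the Universal PBM Analysis Suite. Scale: above 0.35 generally sequence-specific binding.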
# Sequence of UniProt P0CE41 (P0CE41 whole entry): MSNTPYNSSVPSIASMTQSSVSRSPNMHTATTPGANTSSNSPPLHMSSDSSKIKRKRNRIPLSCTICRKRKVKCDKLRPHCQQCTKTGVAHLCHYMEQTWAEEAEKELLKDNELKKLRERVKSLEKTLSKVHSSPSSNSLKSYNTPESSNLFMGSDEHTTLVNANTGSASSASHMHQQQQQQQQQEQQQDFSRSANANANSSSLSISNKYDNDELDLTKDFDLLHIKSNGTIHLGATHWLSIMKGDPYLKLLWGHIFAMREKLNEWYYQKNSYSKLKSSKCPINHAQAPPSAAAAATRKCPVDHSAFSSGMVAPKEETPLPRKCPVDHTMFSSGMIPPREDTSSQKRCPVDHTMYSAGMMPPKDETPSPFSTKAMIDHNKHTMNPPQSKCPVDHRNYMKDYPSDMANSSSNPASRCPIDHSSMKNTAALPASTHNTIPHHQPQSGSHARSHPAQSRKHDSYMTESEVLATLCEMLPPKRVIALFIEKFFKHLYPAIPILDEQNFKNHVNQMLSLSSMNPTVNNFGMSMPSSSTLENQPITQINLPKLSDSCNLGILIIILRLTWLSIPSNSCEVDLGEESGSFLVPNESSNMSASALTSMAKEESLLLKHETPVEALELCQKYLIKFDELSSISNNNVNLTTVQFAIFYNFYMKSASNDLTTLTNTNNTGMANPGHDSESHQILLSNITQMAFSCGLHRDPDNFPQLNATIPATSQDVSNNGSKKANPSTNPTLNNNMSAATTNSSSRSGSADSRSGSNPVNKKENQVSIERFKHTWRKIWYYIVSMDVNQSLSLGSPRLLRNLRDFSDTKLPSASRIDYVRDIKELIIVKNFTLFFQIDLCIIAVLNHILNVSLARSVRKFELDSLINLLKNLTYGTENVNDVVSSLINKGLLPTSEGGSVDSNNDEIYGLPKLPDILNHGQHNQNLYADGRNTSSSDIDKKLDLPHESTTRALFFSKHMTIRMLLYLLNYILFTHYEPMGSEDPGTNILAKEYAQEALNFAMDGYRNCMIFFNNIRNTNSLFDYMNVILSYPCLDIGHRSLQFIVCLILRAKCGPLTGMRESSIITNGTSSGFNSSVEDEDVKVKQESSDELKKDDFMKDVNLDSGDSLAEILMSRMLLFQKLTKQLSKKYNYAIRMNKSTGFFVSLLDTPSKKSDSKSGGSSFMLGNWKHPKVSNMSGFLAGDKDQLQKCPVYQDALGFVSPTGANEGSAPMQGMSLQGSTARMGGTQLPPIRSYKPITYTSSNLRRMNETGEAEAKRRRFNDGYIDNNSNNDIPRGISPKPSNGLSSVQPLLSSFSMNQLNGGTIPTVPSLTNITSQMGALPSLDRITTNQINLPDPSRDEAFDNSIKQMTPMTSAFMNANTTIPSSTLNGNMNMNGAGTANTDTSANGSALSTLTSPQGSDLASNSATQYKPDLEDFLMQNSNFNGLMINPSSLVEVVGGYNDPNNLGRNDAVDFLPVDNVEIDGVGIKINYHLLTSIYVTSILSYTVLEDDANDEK
row,Sequence,PBM E-score
1,ACCTCTCG,-0.0768
2,CGTCGGAG,0.313
3,ATTTCCGG,0.459
4,AAGTGCAC,-0.0983
5,GGGTTTAA,0.387
6,GACGGAAA,0.314
7,CGGTATTC,0.304
8,GGCAGGAC,0.0548
9,CGTCCGAA,0.394
10,AGGGTGAT,-0.15
11,CAATCCGA,0.241
12,CAGATACG,0.0074
13,CGGCGTTA,0.476
14,GTTCCGAA,0.331
15,AAAACCCC,0.187
16,CCCTCGGA,0.373
17,CGTTCGTA,0.0644
18,ATTTCTGG,-0.13
19,CAAGATAA,-0.0149
20,TAGCACTA,-0.326
21,ATCGGTAA,0.31
22,GTTATCGA,0.165

row,Sequence,PBM E-score
1,ACCGGGGG,0.379
2,CATCGGCA,0.266
3,ATCTCTTC,-0.0222
4,ACGCTCGC,-0.123
5,GGGAATAC,0.181
6,CTCCAGCA,-0.241
7,ATTTACCC,0.0884
8,CAACTCCA,-0.0501
9,ATTCGTAC,0.00708
10,CGCTACTA,0.163
11,ACCGGAAC,0.403
12,AGCGCCAT,-0.113
13,ATACCGTG,0.0634
14,AATTTCCC,0.06
15,AGCCGGCA,0.334
16,AACACAGA,-0.116
17,ATACGTTA,-0.106
18,AACCCGGT,0.365
19,TCTCAGCA,-0.326
20,GGGGCTCA,-0.167
21,AGTTCGGA,0.366
22,AGCGATAG,0.119

row,Sequence,PBM E-score
1,ATCGTCCG,0.379
2,CGCCGAAA,0.359
3,CGAGATGC,-0.0846
4,TCCGATAA,0.45
5,GTGCTTTA,-0.0684
6,ACGGGGAT,0.383
7,AAACGTCG,0.00491
8,AGTTGCGG,0.153
9,AAGCCGGT,0.332
10,CCCTAGCC,-0.138
11,AGAGCTGC,-0.128
12,AAGCTCCT,-0.0999
13,TACCCCGA,0.398
14,AAACCCCA,-0.134
15,ATAACGGC,0.355
16,AGGTTGTA,-0.112
17,ACCGATAA,0.443
18,AAAAGCCG,0.414
19,ACCCGGAT,0.322
20,ACCCTCAG,-0.197
21,CGGACTTC,0.405
22,AAATACGA,-0.0883

row,Sequence,PBM E-score
1,TAGTAGCA,-0.123
2,AACGGACA,0.369
3,AACCGGCC,0.344
4,ATACCCCG,0.346
5,TCGAAAAA,0.0162
6,CTCCGCTA,0.336
7,GGGGAGGA,0.093
8,AATTCCTG,-0.0671
9,GTTCCCGA,0.257
10,GTTTCTAA,0.105
11,CACCGATG,0.196
12,CCCCGGAA,0.272
13,CGGCCTTC,0.301
14,CGGAGCAC,0.196
15,ATGACCGA,0.378
16,TCCCCGGA,0.377
17,AACTCCCA,-0.00143
18,ATGGGAGA,-0.315
19,AGTTTGGA,-0.274
20,CACCCGGA,0.364
21,TGGCAGAA,-0.0128
22,CGGGCCGC,0.263

row,Sequence,PBM E-score
1,CTTGGAGA,-0.0528
2,AAAGGCAT,-0.125
3,GCATCGGC,0.225
4,CAACCCAC,-0.131
5,TCGGTAAA,0.249
6,AGGGGCGG,0.235
7,CCGTCTCC,0.126
8,CCGGACGA,0.431
9,CCGGTTCA,0.267
10,GCCGGATA,0.426
11,GCCTGCTA,-0.152
12,TGGAAACA,-0.0875
13,GTTTCCAA,-0.238
14,GCGATAAA,0.258
15,GGCCGGAA,0.363
16,CGCTGGGA,0.0217
17,AACTTTTG,-0.0532
18,CGGTCATA,0.411
19,GCACTCGC,-0.0299
20,AAGCTGCC,0.0235
21,TAGCACCA,-0.14
